For some assays here: Entries with a potency or affinity are not part of this list.
Columns and labels:
Parameters in all cases: scale not given: direction of the effect not stated beside the values
[1] = target: Protein translocase subunit SecA (Escherichia coli (strain K12)) (UniProt P10408); assay: Assay to Identify E. coli SecA ATPase Inhibitors; type: functional; details: 30 µM
[2] = target: T1, Ubiquitin-activating enzyme e1, putative (Leishmania donovani (strain BPK282A1)) (UniProt E9BSI1); assay: Leishmania donovani Ubiquitin Activating Enzyme (LdE1); type: functional; details: 30 µM
T1 sequence (whole entry): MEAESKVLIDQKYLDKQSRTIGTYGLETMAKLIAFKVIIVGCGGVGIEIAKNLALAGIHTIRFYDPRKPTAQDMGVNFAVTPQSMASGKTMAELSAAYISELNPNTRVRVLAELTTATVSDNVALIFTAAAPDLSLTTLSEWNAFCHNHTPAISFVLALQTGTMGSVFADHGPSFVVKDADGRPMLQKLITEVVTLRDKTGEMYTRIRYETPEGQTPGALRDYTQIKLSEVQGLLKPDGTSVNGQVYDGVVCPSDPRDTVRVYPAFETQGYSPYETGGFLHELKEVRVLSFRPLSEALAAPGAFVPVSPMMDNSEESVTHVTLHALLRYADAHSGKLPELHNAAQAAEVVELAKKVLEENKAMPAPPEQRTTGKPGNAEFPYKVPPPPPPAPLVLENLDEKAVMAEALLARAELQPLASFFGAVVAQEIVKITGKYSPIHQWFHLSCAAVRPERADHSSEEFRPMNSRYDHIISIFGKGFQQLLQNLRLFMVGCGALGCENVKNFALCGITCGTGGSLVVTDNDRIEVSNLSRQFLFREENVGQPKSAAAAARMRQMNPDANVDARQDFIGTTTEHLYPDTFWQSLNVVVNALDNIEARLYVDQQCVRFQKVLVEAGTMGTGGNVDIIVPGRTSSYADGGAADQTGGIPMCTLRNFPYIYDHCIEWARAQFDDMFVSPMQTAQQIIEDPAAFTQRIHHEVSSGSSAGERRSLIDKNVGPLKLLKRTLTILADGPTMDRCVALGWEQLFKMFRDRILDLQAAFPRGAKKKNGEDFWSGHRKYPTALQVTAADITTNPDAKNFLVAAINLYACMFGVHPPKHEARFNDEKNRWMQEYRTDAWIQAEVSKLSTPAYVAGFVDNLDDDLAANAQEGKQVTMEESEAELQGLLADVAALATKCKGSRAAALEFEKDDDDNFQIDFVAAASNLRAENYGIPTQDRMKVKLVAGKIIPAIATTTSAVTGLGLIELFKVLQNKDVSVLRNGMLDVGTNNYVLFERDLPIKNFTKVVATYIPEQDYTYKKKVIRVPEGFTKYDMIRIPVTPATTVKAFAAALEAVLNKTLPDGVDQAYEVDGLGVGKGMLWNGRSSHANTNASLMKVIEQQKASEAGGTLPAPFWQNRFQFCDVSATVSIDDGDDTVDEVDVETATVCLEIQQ

[3] = target: AMP-activated protein kinase, AMPK (Homo sapiens) (UniProt P54646+O43741+P54619+Q9UGJ0+Q9Y478+Q13131+Q9UGI9); assay: AMP-dependent Kinase enzyme assay. An in vitro enzyme assay that detects ADP turnover that is directly proportional to AMPK activity. This uses naive AMPK that is activated during the assay with MK-8722; type: functional; details: 30 µM
[4] = target: Sialic acid-binding Ig-like lectin 9 (Homo sapiens) (UniProt Q9Y336); assay: Hs-Siglec9 ALPHAscreen SOP 20170721; details: 10 µM
Sialic acid-binding Ig-like lectin 9 (Homo sapiens), sequence (Q9Y336 whole entry): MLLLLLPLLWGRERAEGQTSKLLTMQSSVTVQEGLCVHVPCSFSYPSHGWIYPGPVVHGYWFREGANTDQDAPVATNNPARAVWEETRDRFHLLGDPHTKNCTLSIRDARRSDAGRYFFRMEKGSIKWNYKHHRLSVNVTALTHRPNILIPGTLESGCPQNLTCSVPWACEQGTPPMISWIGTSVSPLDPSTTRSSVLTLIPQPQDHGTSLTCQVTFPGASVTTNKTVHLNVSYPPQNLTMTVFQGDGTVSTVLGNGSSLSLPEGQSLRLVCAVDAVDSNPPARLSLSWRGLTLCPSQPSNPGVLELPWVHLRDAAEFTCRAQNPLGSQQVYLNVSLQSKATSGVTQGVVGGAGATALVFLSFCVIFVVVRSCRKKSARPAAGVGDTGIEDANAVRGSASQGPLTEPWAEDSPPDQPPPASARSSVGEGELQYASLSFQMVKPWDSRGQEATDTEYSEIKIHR

Trypanosoma cruzi = assay: Trypanosoma cruzi phosphomannomutase and mannose-1-phosphate guanylyltransferase assay; type: functional; details: 10 µM
[5] = target: T2, Arginase-2, mitochondrial (Homo sapiens) (UniProt P78540); assay: in vitro enzyme assay to detect the production of urea directly proportional to the activity of Arginase II; type: functional; details: 33.3 µM; also: in the data most compounds retested in dose-response had high values
T2 sequence (whole entry): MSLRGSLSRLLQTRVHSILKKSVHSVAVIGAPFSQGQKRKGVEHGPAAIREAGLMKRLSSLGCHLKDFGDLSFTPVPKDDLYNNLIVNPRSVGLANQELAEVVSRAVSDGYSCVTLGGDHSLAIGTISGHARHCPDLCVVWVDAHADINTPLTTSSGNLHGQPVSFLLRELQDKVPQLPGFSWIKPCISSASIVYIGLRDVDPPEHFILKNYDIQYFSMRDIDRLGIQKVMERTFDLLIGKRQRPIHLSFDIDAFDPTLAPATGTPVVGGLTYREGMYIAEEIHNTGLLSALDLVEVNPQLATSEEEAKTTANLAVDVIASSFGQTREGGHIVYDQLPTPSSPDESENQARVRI

[6] = target: T3, Proteasome subunit beta (Trypanosoma cruzi) (UniProt O96673); assay: Trypanosoma cruzi proteasome chymotrypsin-like activity (TcProtChymo) assay.; also: in the data most compounds retested in dose-response had high values; type: functional; details: 9.37 µM
T3 sequence (whole entry): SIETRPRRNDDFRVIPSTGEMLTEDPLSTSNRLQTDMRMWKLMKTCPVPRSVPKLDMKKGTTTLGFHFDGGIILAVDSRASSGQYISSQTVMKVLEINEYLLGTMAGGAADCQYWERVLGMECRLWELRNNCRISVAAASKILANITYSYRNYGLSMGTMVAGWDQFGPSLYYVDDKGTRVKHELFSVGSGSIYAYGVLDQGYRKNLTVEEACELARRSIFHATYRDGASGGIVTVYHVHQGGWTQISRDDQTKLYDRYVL

Homo sapiens = organism: Homo sapiens; assay: To identify inhibition of the IFN signalling (Jak-Stat) pathway via expression of an eGFP reporter gene under the control of an IFN-stimulated response element (ISRE) containing MxA promoter.; type: functional; details: 30 µM
[7] = target: T4, Tyrosyl-tRNA synthetase, putative (Trypanosoma cruzi (strain CL Brener)) (UniProt Q4DSP6); assay: Trypanosoma cruzi tyrosyl tRNA synthetase (TcYRS) _High Tyrosine SOP; type: functional; details: 30 µM; also: in the data most compounds retested in dose-response had high values
T4 sequence (whole entry): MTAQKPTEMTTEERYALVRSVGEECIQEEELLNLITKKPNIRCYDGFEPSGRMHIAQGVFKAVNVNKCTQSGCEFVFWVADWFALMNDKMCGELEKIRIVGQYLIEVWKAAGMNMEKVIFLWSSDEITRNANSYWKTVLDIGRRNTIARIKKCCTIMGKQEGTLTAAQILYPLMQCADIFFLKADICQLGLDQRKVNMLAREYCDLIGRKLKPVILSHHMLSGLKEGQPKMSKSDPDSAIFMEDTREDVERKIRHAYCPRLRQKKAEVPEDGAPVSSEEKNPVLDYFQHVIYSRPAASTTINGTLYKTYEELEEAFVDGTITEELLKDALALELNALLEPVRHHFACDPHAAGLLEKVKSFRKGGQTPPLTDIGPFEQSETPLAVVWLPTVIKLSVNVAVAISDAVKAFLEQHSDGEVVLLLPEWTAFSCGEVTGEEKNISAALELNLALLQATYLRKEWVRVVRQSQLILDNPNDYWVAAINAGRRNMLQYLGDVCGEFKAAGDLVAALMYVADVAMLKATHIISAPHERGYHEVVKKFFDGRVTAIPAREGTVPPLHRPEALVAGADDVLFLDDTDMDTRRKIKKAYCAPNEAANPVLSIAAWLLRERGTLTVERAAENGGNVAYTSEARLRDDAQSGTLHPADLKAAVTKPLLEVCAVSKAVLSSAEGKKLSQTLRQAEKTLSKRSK

[8] = target: T4, Tyrosyl-tRNA synthetase, putative (Trypanosoma cruzi (strain CL Brener)); assay: Trypanosoma cruzi tyrosyl tRNA synthetase (TcYRS) SOP; type: functional; details: 30 µM
[9] = target: Chromo domain-containing protein 1 (Saccharomyces cerevisiae (strain ATCC 204508 / S288c) (Baker's yeast)) (UniProt P32657); assay: ScCHD-1 Enzyme Inhibition Assay; type: functional; details: 30 µM; also: in the data most compounds retested in dose-response had high values
Chromo domain-containing protein 1 (Saccharomyces cerevisiae (strain ATCC 204508 / S288c) (Baker's yeast)), sequence (P32657 whole entry, the tested form may be a part): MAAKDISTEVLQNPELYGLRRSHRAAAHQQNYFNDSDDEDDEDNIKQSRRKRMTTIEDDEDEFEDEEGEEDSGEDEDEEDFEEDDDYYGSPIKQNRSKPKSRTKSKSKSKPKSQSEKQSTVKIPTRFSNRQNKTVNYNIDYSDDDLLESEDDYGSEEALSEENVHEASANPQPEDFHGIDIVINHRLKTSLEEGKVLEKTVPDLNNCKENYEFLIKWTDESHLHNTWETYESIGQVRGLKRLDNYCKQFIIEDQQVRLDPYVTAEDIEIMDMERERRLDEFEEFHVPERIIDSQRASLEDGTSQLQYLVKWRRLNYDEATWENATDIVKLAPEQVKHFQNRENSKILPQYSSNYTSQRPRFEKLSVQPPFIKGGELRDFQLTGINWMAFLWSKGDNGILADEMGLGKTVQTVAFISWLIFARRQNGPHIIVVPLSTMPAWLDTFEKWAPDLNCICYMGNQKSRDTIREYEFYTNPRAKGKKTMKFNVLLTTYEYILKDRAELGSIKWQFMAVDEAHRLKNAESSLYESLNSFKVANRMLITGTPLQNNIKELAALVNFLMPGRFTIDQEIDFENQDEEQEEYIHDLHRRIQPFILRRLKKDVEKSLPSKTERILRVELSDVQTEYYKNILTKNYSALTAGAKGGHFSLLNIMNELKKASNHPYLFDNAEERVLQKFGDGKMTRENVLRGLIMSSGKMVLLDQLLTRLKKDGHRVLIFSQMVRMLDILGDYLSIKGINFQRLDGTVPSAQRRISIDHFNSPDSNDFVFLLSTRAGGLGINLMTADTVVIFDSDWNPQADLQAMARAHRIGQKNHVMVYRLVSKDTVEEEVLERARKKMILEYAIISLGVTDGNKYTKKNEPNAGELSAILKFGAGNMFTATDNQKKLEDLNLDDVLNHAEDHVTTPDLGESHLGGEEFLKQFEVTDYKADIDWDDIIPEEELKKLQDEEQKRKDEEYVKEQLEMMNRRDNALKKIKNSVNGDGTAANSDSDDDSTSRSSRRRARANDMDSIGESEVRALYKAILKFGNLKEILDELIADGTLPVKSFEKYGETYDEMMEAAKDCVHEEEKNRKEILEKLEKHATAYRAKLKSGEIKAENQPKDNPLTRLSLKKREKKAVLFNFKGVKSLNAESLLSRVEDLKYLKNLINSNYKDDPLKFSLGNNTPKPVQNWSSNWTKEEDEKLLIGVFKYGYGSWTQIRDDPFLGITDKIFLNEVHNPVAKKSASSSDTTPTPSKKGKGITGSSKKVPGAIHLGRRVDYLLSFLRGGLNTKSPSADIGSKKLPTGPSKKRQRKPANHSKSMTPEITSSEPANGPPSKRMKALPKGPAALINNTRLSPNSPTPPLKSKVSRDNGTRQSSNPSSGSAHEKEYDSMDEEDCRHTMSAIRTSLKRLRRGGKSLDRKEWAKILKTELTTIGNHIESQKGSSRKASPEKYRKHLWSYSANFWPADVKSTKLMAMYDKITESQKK

Protein translocase subunit SecA (Escherichia coli (strain K12)), sequence (P10408 whole entry): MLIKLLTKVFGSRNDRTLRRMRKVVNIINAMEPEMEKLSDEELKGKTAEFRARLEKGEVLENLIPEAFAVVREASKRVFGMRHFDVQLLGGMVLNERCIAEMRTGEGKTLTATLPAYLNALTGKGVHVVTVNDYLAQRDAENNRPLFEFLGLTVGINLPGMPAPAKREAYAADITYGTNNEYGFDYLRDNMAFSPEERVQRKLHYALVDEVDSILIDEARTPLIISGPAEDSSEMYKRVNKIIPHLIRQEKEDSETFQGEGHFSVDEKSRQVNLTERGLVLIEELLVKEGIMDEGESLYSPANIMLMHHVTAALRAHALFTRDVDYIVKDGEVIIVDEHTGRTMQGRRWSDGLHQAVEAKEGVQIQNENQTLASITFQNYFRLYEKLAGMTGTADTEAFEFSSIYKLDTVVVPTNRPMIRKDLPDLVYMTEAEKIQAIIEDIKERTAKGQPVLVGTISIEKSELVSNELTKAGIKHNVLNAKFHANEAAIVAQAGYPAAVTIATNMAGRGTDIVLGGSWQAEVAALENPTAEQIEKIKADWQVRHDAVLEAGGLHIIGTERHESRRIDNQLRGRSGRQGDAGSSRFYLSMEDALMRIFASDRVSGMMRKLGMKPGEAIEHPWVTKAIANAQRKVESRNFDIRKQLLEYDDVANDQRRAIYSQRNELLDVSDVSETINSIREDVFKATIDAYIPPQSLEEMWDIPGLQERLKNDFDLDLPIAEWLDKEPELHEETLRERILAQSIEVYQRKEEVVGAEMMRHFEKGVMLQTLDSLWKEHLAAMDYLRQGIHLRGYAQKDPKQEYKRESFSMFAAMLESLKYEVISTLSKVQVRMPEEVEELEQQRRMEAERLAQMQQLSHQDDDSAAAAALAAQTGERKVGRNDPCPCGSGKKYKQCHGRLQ

| Structure (SMILES) | Percent Effect [1] [%] | Percent Effect [2] [%] | Percent Effect [3] [%] | Percent Effect [4] [%] | Percent Effect (Trypanosoma cruzi) [%] | Percent Effect [5] [%] | Percent Effect [6] [%] | Percent Effect (Homo sapiens) [%] | Percent Effect [7] [%] | Percent Effect [8] [%] | Percent Effect [9] [%] |
| --- | --- | --- | --- | --- | --- | --- | --- | --- | --- | --- | --- |
| COCc1cc(O)nc(C2CCCN(Cc3cc(OC)ccc3F)C2)n1 (configuration not stated) | -7.04 | 1.35 | 4.88 | 5.64 | -3.56 | -2.09 | -0.312 | 16.7 | -2.15 | -1.3 | -9.01 |
| CCN(CC)C(=O)c1ccn(COc2ccccc2)n1 | -2.87 | -4 | 2.57 | 5.83 | 4.32 | -2.99 | 8.5 | 1.5 | 5.29 | 10.3 | -0.306 |
| CCC(CC)c1cc(CNC(=O)N2CCOCC2CC)on1 (configuration not stated) | -3.39 | 0 | -0.644 | 2.45 | 7.33 | -1.24 | 0.0858 | -31.4 | 0 | 1.24 | -0.017 |
| Cc1cnn(CC2CCCN2CCc2nc3ccccc3c(=O)[nH]2)c1 (configuration not stated) | -3.81 | 10.1 | -7.83 | 11.2 | 6.89 | 4.56 | -1.06 | 15.8 | 3.45 | 16.5 | -5.27 |
| COc1ccc(-c2cnc(CN3CCn4c(C)nnc4C3)o2)cc1 | -8.18 | 5.26 | -2.37 | 6.41 | 10.9 | -3.06 | 7.18 | 11.6 | 6.37 | 19.5 | -14.7 |
| Cc1nn(C)c(C)c1C1COCCN1C(=O)c1cnc(N)c(Cl)c1 (configuration not stated) | -2.77 | 23.4 | 2.76 | -1.47 | -2.62 | 0.356 | 10.1 | 4.22 | 3.88 | 19.5 | -7.54 |
| CC(CCc1ccco1)NC(=O)Nc1cc(C(F)(F)F)c[nH]c1=O (configuration not stated) | -8.08 | 7.89 | 40.7 | 3.56 | 0.467 | -3.24 | 13.1 | 17 | 7.39 | 13.6 | -2 |
| CO[C@H]1CCN(C(=O)Cc2ccccn2)[C@H]1Cc1ccncc1 | -0.476 | 16 | 1.42 | -1.93 | -4.53 | -2.56 | 8.02 | 7.43 | 3.19 | 11.5 | -2.72 |
| CCOc1ncccc1NC(=O)N1CCCCCC1 | -4.07 | 5.41 | 0.669 | 8.62 | -0.836 | -1.29 | 0.179 | 13.2 | 2.97 | 6.1 | 1.09 |
| Cc1ccc(CN2CC[C@H]3C[C@@H](c4nc(C5CC5)cs4)O[C@@H]3C2)o1 | -2.45 | 2.6 | 0.23 | 10 | 10.1 | -48.3 | 16.3 | 36.5 | 10.8 | 16.1 | -1.64 |
| Cc1nccc(-c2cccc(NCC(=O)N3CCc4sccc4C3)c2)n1 | -1.56 | 2.63 | 49.8 | -3.82 | 4.76 | -1.8 | 6.68 | -23.6 | 11.3 | 30.9 | -8.23 |
| N#Cc1ccnc(N2CCN(C(=O)Cc3ccc4c(c3)CCO4)CC2)c1 | -5.74 | 21.1 | -3.75 | 4.19 | 5.83 | 0 | 13.4 | 1.61 | 2.45 | 19.5 | -11.9 |
| CCOCCCNC(=O)c1nn(CC)cc1Cl | -0.389 | 14.7 | -2.38 | -8.09 | 3.14 | -8.28 | 12.8 | 18.8 | 5.29 | 12.8 | -10.4 |
| CCn1cc(Br)c(C(=O)NCc2cnn(C)c2)n1 | -1.67 | 13 | -0.504 | 11.9 | 6.79 | -6.9 | 13 | 1.3 | 8.6 | 21 | 18.8 |
| O=C(C1SCCc2sccc21)N1CCC(O)CC1 (configuration not stated) | -4.42 | -5.41 | 2.06 | 0.929 | -6.25 | 0.833 | 6.34 | 5.86 | 5.94 | 1.22 | 1.03 |
| CCCN(C(=O)c1ccccn1)c1nc2c(s1)CCc1c-2cnn1C | 3.44 | 60.8 | -62.8 | 3.48 | 0.988 | 15.6 | 17.5 | 32.7 | -6.45 | -6.49 | -6.45 |
| O=C(NCCN1CCCCC1)c1scnc1Cl | -0.516 | 15.8 | 7.25 | -5.01 | -5.7 | 3.24 | 13.6 | 3.91 | 9.36 | 16.1 | -5.64 |
| COCCN1CC[C@@H]2O[C@@H](COCC(=O)N3CCCC3)CC[C@@H]21 | -3.65 | 5.48 | -6.36 | 2.85 | 7.94 | -3.99 | 3.85 | -31.2 | 7.29 | 13.6 | -5.05 |
| CCc1nc(C)c(C(=O)N2C[C@H]3CC[C@@H]2CN(S(=O)(=O)N(C)C)C3)s1 | -5.92 | 2.67 | -0.605 | -2.09 | -8.28 | -2.08 | 15.9 | 21.2 | -0.546 | 3.7 | -4.98 |
| Cc1ccc(-c2nnc(SCC(=O)O)n2-c2ccc(C)cc2)cc1 | -2.58 | 13.3 | 1.28 | 2.44 | 3.74 | 1.17 | 13.8 | 28.5 | 6.38 | -98.7 | -3.8 |
| CCOc1cc(C(=O)N2CCCC(n3cncn3)C2)ccc1C (configuration not stated) | 2.65 | -8.11 | 0.403 | -1.22 | -1.21 | 1.66 | -7.18 | 4.36 | 0.99 | 1.22 | 11.6 |
| Cc1nc(CN2CCCN(CCOc3cccc(C#N)c3)CC2)no1 | -0.969 | 13.2 | -4.74 | -2.13 | -7.38 | 3.24 | 16.3 | 7.6 | 6.4 | 11.1 | -9.28 |

Source: ChEMBL document CHEMBL3988442, “University of Dundee, Small-Polar-MMV Screening Library” (2021)
